In the supplement of paper PMC7156485:
Several values for one entry are separate records, joined by “and”; a condition that tells them apart may be missing. Identical values can stand only once. ± gives the standard deviation of the averaged measurements.

Tested on: HCC1569
Test: cell number relative to DMSO (% of DMSO); higher = more cells (less growth inhibition / toxicity)
Conditions: concentration: 10 µM; 24 h
Summary of the method: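 Cells were seeded at 800 per well in 384-well plates with RPMI containing 10% FBS; both HCC1569 and TDF lines were used. Compounds were added at 10 µM for 24 h at 37 °C, in triplicate, before fixation in 3.7% formaldehyde and staining with a rabbit anti-H1.0 antibody, an AlexaFluor 647 secondary and DAPI. H1.0 nuclear intensity or cell number is reported as percent of the plate control using the median of replicates, and HCC1569 values were smoothed for positional effects.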
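Note: TDF denotes transformed human dermal fibroblasts of mesenchymal origin.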

SMILES | cell number
Cc1ccc(S(=O)(=O)C=CC#N)cc1 | 68.3 and 78.4
Cc1c(O)cc2c(c1C)OC(C)(CCCC(C)CCCC(C)CCCC(C)C)CC2 [D-γ-Tocopherol] | 100
CC(C)(C)NCC(O)COc1nsnc1N1CCOCC1.O=C(O)C=CC(=O)O [(S)-Timolol maleate] | 106
O=NN(CCCl)C(=O)NC1CCCCC1 [Lomustine] | 104
OCC1OC(n2cnc3c(NC4CCCC4)ncnc32)C(O)C1O (centres undefined) [N6-Cyclopentyladenosine] | 99.8
CC(=O)OCC(=O)C1(O)CCC2C3CCC4=CC(=O)CCC4(C)C3C(O)CC21C (centres undefined) [Hydrocortisone 21-acetate] | 99.8
COc1cc2ncnc(N3CCN(C(=O)Nc4ccc(Oc5ccccc5)cc4)CC3)c2cc1OC [PDGF Receptor Tyrosine Kinase Inhibitor III] | 72.2
CCOC(=O)C(C)(C)Oc1ccc(Cl)cc1 [Clofibrate] | 102 ± 2.9
CN(C)C(=O)N=NC(=O)N(C)C [N,N,N',N'-Tetramethylazodicarboxamide] | 94.8
Cc1nc(-c2ccccc2)c(-c2ccncc2)o1 | 99.2
CN1CCC(=C2c3ccccc3C=Cc3ccccc32)CC1.Cl [Cyproheptadine hydrochloride] | 98
Cc1cncc2cccc(S(=O)(=O)N3CCCN(C(=O)CN)CC3C)c12.Cl.Cl.O (centres undefined) [Rho Kinase Inhibitor IV] | 78.3
CNC(=O)c1cc2c(cn1)[nH]c1ccccc12 [N-Methyl-beta-carboline-3-carboxamide] | 107
CC(C)N(CCC(=O)c1ccc2ccccc2c1)Cc1ccccc1.Cl | 96.2
O=C(Nc1ccc([N+](=O)[O-])cc1Cl)c1cc(Cl)ccc1O [Niclosamide] | 70
CC=C(C)C(=O)OC1CC(C)=CC(=O)C2(C)CCC(O)(C(C)C)C12 (centres undefined) [Lapidin] | 104
OCC1OC(OC2OC=CC3C(O)C4OC4(CO)C23)C(O)C(O)C1O (centres undefined) [Catalpol] | 105

SMILES | cell number
CC(N)(Cc1ccc(O)cc1)C(=O)O [L-alpha-Methyl-p-tyrosine] | 107
CCCCCCCCCCCCCCCC(O)C(CO)NC(=O)CCCCCCC (centres undefined) [C8 Dihydroceramide] | 100
CCCN(CCc1ccccc1)C1CCc2c(O)cccc2C1 (centres undefined) [2-(N-Phenethyl-N-propyl)amino-5-hydroxytetralin] | 105
O=C1NC(=O)c2c1c1c3ccccc3[nH]c1c1[nH]c3cc(Br)ccc3c21 [Cdk4 Inhibitor] | 74.2
O=[N+]([O-])c1ccc(S(=O)(=O)NCc2ccccc2)c([N+](=O)[O-])c1 [N-Benzyl-2,4-dinitrobenzenesulfonamide] | 79
COc1ccc(-c2cc(=S)ss2)cc1 [Anethole-trithione] | 102
CCCCCCCCCCCCC(=O)N1CCCCC1CNC(=O)C(N)CCCCN.Cl.Cl (centres undefined) | 101
COc1ccc(N2C(=O)CSC2c2cccc(Br)c2)c(OC)c1 (centres undefined) | 59.5
CCCCCC=CCC(O)C=CC=CC=CC(O)CCCC(=O)O [5(S),12(S)-DIHETE all trans] | 101
COc1ccc(CC[C@H]2CCC[C@@H](CCc3ccc(OC)cc3)N2C[C@@H](O)CO)cc1.Cl | 101
O=c1c(O)c(-c2ccccc2)oc2cc(O)cc(O)c12 [Galangine] | 98.1
COc1cc2c(c(OC)c1OC)-c1ccc(OC)c(=O)cc1C(NC=O)CC2 (centres undefined) [N-Formyl-Deacetylcolchicine] | 98.9
Cl.Cl.Cl.NCCC1CCCC(CCN)N1 (centres undefined) [MDL 26,630 trihydrochloride] | 104
Cc1c[nH]c(C=C2C(=O)Nc3ccccc32)c1CCC(=O)O | 101
COC(C(=O)C(O)C(C)O)C1Cc2cc3cc(OC4CC(OC5CC(O)C(O)C(C)O5)C(O)C(C)O4)c(C)c(O)c3c(O)c2C(=O)C1OC1CC(OC2CC(OC3CC(C)(O)C(O)C(C)O3)C(O)C(C)O2)C(O)C(C)O1 (centres undefined) [Plicamycin] | 60.8
S=c1ccss1 [1,2-Dithiole-3-thione] | 101
CCOC(=O)OC(C)OC1=C(C(=O)Nc2ccccn2)N(C)S(=O)(=O)c2ccccc21 (centres undefined) [Ampiroxicam] | 105
